Results published in PubChem BioAssay (NCI).
This is part of a sample that, as a whole, favours compounds with a hit. Of some 79,000 tested, about 15% had one in any assay. Unmarked numbers belong to inactive results. Calls of active or inactive are those of the source. Cut-off read from the data, not from the text of the source: active = growth inhibition above about 70%; inactive = the rest.

How the values were obtained:
[1] = NCI Yeast Anticancer Drug Screen. Data for the rad50 strain (AID 155);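 note: 0% = growth of vehicle-only cultures of the same strain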; settings: S. cerevisiae rad50 strain growth inhibition, active compounds read high
Method in brief: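 Growth of the mutant yeast was measured after compound exposure and referenced to vehicle-treated cultures.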

[2] = NCI Yeast Anticancer Drug Screen. Data for the mec2-1 strain (AID 157); settings: S. cerevisiae mec2-1 strain, active compounds read high
Method in brief: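 Vehicle-treated cultures served as reference for growth inhibition of compound-exposed mec2-1 yeast.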

[3] = NCI Yeast Anticancer Drug Screen. Data for the sgs1 mgt1 strain (AID 161);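 note: 0% = growth of cultures given vehicle only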; settings: S. cerevisiae sgs1 mgt1 strain, active compounds read high
Method in brief: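 Read-out: growth inhibition vs vehicle controls. Cells: mutant yeast strain deficient in DNA damage repair.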

[4] = NCI Yeast Anticancer Drug Screen. Data for the cln2 rad14 strain (AID 165);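 note: 0% = growth equal to vehicle treated cultures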; settings: S. cerevisiae cln2 rad14 strain, active compounds read high
Method in brief: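 Each compound was tested on cln2 rad14 yeast. Inhibition of growth was calculated against vehicle-exposed controls.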

[5] = NCI Yeast Anticancer Drug Screen. Data for the bub3 strain (AID 167); settings: S. cerevisiae bub3 mutant strain, active compounds read high
Method in brief: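 Whole-cell yeast assay. The mutant strain was incubated with compounds, and growth inhibition was determined by comparison with vehicle-treated cells.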

[6] = NCI Yeast Anticancer Drug Screen. Data for the mlh1 rad18 strain (AID 175); settings: S. cerevisiae mlh1 rad18 strain growth inhibition, active compounds read high
Method in brief: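 Vehicle-treated cultures served as the reference for growth inhibition in a yeast strain carrying DNA damage repair alterations exposed to each compound.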

[7] = at 5.0 µM (retest, dose inferred, filed as 0.5)
[8] = at 50.0 µM (retest, dose inferred, filed as 5.0)

SMILES	growth inhibition [1, 7]	growth inhibition [1, 8]	growth inhibition ([1]; at 50.0 µM)	growth inhibition [2, 7]	growth inhibition [2, 8]	growth inhibition ([2]; at 50.0 µM)	growth inhibition [3, 7]	growth inhibition [3, 8]	growth inhibition ([3]; at 50.0 µM)	growth inhibition [4, 7]	growth inhibition [4, 8]	growth inhibition ([4]; at 50.0 µM)	growth inhibition [5, 7]	growth inhibition [5, 8]	growth inhibition ([5]; at 50.0 µM)	growth inhibition [6, 7]	growth inhibition [6, 8]	growth inhibition ([6]; at 50.0 µM)
NC(=O)C(=CNc1nc(-c2ccc(Br)cc2)cs1)C(N)=O	-5%	92% (active)	99.5% (active)	-11%	98% (active)	99.5% (active)	-3%	92% (active)	99.5% (active)	-34%	94% (active)	98.9% (active)	-11%	99% (active)	99.5% (active)	-6%	98% (active)	99.3% (active)
CC(C)(C)C1CCC(SCCO)CC1 (stereo not given)	-22%	98% (active)	97.5% (active)	-2%	95% (active)	91.9% (active)	-3%	98% (active)	97.7% (active)	-9%	97% (active)	90% (active)	-8%	98% (active)	95% (active)	14%	99% (active)	95.4% (active)
COC1OC(COC(=O)c2ccccc2)CC1F (stereo not given)	16%	-26%	93.5% (active)	-8%	-22%	94.8% (active)	-12%	-13%	94% (active)	-24%	-2%	91.8% (active)	19%	26%	93.3% (active)	18%	-54%	92.2% (active)
O=C(O)C(SC1=NNC2(C(=O)N1)c1ccccc1-c1ccccc12)SC1=NNC2(C(=O)N1)c1ccccc1-c1ccccc12	4%	96% (active)	97.5% (active)	-19%	92% (active)	96.3% (active)	2%	96% (active)	97.4% (active)	4%	66%	95.8% (active)	9%	93% (active)	98% (active)	-15%	95% (active)	97.3% (active)
CCOc1ccccc1/C=C1\C=Nc2ccccc21	6%	-16%	11.8%	-16%	8%	16.1%	-6%	0%	16.2%	25%	16%	7.65%	8%	15%	24.7%	-10%	-17%	6.35%
Cc1ccc(Sc2ccc(C)cc2[N+](=O)[O-])c([N+](=O)[O-])c1	33%	40%	2.7%	31%	35%	-10.7%	69%	68%	66.2%	39%	37%	20.5%	56%	56%	29.1%	43%	53%	-8.85%
O=c1cc(/C=C/c2ccccc2)cccc1O	79% (active)	97% (active)	97.8% (active)	90% (active)	96% (active)	98.2% (active)	84% (active)	99% (active)	98.5% (active)	56%	98% (active)	96.9% (active)	97% (active)	93% (active)	97.5% (active)	58%	98% (active)	97.9% (active)
Cc1ccc2c(c1)CSCCO2	86% (active)	99% (active)	99.3% (active)	87% (active)	100% (active)	99.7% (active)	87% (active)	99% (active)	99.5% (active)	50%	100% (active)	99.3% (active)	90% (active)	99% (active)	99.5% (active)	92% (active)	99% (active)	99.5% (active)
COc1ccc(C2c3cc4c(cc3OC(C)(O)C2C)OCO4)cc1 (stereo not given)	5%	94% (active)	98.8% (active)	8%	94% (active)	95.4% (active)	8%	92% (active)	92% (active)	8%	84% (active)	97.5% (active)	-2%	96% (active)	98.3% (active)	-2%	93% (active)	98.5% (active)
O=C(Nc1ccc(Cl)cc1)Nc1cc(Cl)ccc1O	-2%	22%	93% (active)	0%	35%	96.2% (active)	-1%	28%	90.3% (active)	-8%	27%	94% (active)	-4%	19%	96.5% (active)	-3%	30%	97.5% (active)
